# Data from the supplement of paper PMC10037445.
# In all, about 2,900 compounds were measured (“NF-kB SEAP reporter activity, fold change vs agonist alone”: median about 0.99, highest 2% from about 2.6 on). The sample as a whole holds a higher share of the highest values than the screen did.
# How the values were obtained:
# RAW-Dual [1] = experiment: NF-kB SEAP reporter activity, fold change vs agonist alone; cytotoxicity flag (confluency mask): not cytotoxic; higher = enhanced NF-kB activity
# How it was run: (§1)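 Supernatant from RAW-Dual macrophages was read after 20 hours for IRF by QuantiLuc luminescence and for NF-κB by QuantiBlue absorbance at 620 nm. The cells (50,000 cells/well in DMEM, 384-well plates, 37 °C, 5% CO2) had received 50 nL of library stock by pin tool and, 1 h later, a PRR agonist. Reporter activity is expressed relative to agonist-alone wells as fold change, and wells were flagged cytotoxic if IncuCyte confluency was under 70% of agonist controls in both mask sets.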
# RAW-Dual [2] = experiment: NF-kB SEAP reporter activity, fold change vs agonist alone; higher = enhanced NF-kB activity; details: library stock concentration (final ~1000-fold dilution): 10 mM
# How it was run: as §1
# RAW-Dual [3] = experiment: NF-kB SEAP reporter activity, fold change vs agonist alone; cytotoxicity flag (confluency mask): cytotoxic (confluency <70% of control); higher = enhanced NF-kB activity
# How it was run: as §1
# [4] = agonist: ODN 1826 (TLR9) 0.5 ug/mL
# [5] = agonist: Pam2CSK4 (TLR2/6) 0.1 ug/mL
# [6] = agonist: Pam3CSK4 (TLR2/1) 0.1 ug/mL
# [7] = cytotoxicity flag (confluency mask): not cytotoxic, agonist: Imiquimod (TLR7) […]
# [8] = cytotoxicity flag (confluency mask): not cytotoxic, agonist: MPLA (TLR4) […]
# [9] = cytotoxicity flag (confluency mask): cytotoxic (confluency <70% of control), agonist: Imiquimod (TLR7) […]
# [10] = cytotoxicity flag (confluency mask): cytotoxic (confluency <70% of control), agonist: MPLA (TLR4) […]
smiles,measurement,setting,value
CC1(C)OCCn2c1nc1c(N3CCOCC3)nc(-c3cnc(N)nc3)nc12 (library stock concentration (final ~1000-fold dilution): 10 mM),NF-kB SEAP reporter activity,RAW-Dual [1]; agonist: LPS (TLR4) 0.1 ug/mL,1.42
same,NF-kB SEAP reporter activity,RAW-Dual [1]; [4],0.768
same,NF-kB SEAP reporter activity,RAW-Dual [1]; [5],0.464
same,NF-kB SEAP reporter activity,RAW-Dual [1]; [6],0.544
N#C/C(C(=O)c1ccc(Cl)cc1Cl)=C1\NC(=O)c2ccccc2N1,NF-kB SEAP reporter activity,RAW-Dual [2]; [7],0.86
same,NF-kB SEAP reporter activity,RAW-Dual [2]; [8],1.11
CC1OC(OC2C(Oc3cc(O)c4c(c3)OC(c3ccc(O)cc3)CC4=O)OC(CO)C(O)C2O)C(O)C(O)C1O (stereo unspecified) (library stock concentration (final ~1000-fold dilution): 10 mM),NF-kB SEAP reporter activity,RAW-Dual [1]; agonist: LPS (TLR4) 0.1 ug/mL,0.935
same,NF-kB SEAP reporter activity,RAW-Dual [1]; [4],1.04
same,NF-kB SEAP reporter activity,RAW-Dual [1]; [5],1.17
same,NF-kB SEAP reporter activity,RAW-Dual [1]; [6],1.13
CC1OC(OC2C(Oc3cc(O)c4c(c3)OC(c3ccc(O)cc3)CC4=O)OC(CO)C(O)C2O)C(O)C(O)C1O (stereo unspecified),NF-kB SEAP reporter activity,RAW-Dual [2]; [7],0.993
same,NF-kB SEAP reporter activity,RAW-Dual [2]; [8],1.05
Nc1ccc(C(=O)Nc2cccc(-c3nc(N4CCOCC4)c4oc5ncccc5c4n3)c2)cn1 (library stock concentration (final ~1000-fold dilution): 10 mM),NF-kB SEAP reporter activity,RAW-Dual [1]; agonist: LPS (TLR4) 0.1 ug/mL,2.62
same,NF-kB SEAP reporter activity,RAW-Dual [1]; [4],0.304
same,NF-kB SEAP reporter activity,RAW-Dual [1]; [5],0.638
same,NF-kB SEAP reporter activity,RAW-Dual [1]; [6],0.805
Cc1csc(-c2nc[nH]c2-c2ccc3ncsc3c2)n1.Cl,NF-kB SEAP reporter activity,RAW-Dual [2]; [7],0.927
same,NF-kB SEAP reporter activity,RAW-Dual [2]; [8],1.34
Oc1ccc(-c2nc(-c3ccc(F)cc3)c(-c3ccncc3)[nH]2)cc1,NF-kB SEAP reporter activity,RAW-Dual [2]; [7],1.92
same,NF-kB SEAP reporter activity,RAW-Dual [2]; [8],1.84
Cc1csc(-c2nc[nH]c2-c2ccc3ncsc3c2)n1.Cl (library stock concentration (final ~1000-fold dilution): 10 mM),NF-kB SEAP reporter activity,RAW-Dual [1]; agonist: LPS (TLR4) 0.1 ug/mL,2.26
same,NF-kB SEAP reporter activity,RAW-Dual [1]; [4],1.18
same,NF-kB SEAP reporter activity,RAW-Dual [1]; [5],1.24
same,NF-kB SEAP reporter activity,RAW-Dual [1]; [6],1.47
COc1ccc(C[C@@H]2c3cc(Oc4cc(C[C@@H]5c6cc(OC)c(OC)cc6CCN5C)ccc4O)c(OC)cc3CCN2C)cc1 (library stock concentration (final ~1000-fold dilution): 10 mM),NF-kB SEAP reporter activity,RAW-Dual [1]; agonist: LPS (TLR4) 0.1 ug/mL,1.06
same,NF-kB SEAP reporter activity,RAW-Dual [1]; [4],0.182
same,NF-kB SEAP reporter activity,RAW-Dual [1]; [5],0.121
same,NF-kB SEAP reporter activity,RAW-Dual [1]; [6],0.622
CC(Oc1cc(-n2cnc3ccc(CN4CCN(C)CC4)cc32)sc1C(N)=O)c1ccccc1C(F)(F)F (stereo unspecified) (library stock concentration (final ~1000-fold dilution): 10 mM),NF-kB SEAP reporter activity,RAW-Dual [1]; agonist: LPS (TLR4) 0.1 ug/mL,1.15
same,NF-kB SEAP reporter activity,RAW-Dual [1]; [4],0.967
same,NF-kB SEAP reporter activity,RAW-Dual [1]; [5],0.97
same,NF-kB SEAP reporter activity,RAW-Dual [1]; [6],0.799
N#C/C(C(=O)c1ccc(Cl)cc1Cl)=C1\NC(=O)c2ccccc2N1 (library stock concentration (final ~1000-fold dilution): 10 mM),NF-kB SEAP reporter activity,RAW-Dual [1]; agonist: LPS (TLR4) 0.1 ug/mL,1.13
same,NF-kB SEAP reporter activity,RAW-Dual [1]; [4],0.982
same,NF-kB SEAP reporter activity,RAW-Dual [1]; [5],0.65
same,NF-kB SEAP reporter activity,RAW-Dual [1]; [6],0.693
COc1ccc(C[C@@H]2c3cc(Oc4cc(C[C@@H]5c6cc(OC)c(OC)cc6CCN5C)ccc4O)c(OC)cc3CCN2C)cc1,NF-kB SEAP reporter activity,RAW-Dual [2]; [7],0.915
same,NF-kB SEAP reporter activity,RAW-Dual [2]; [8],1.09
CC(Oc1cc(-n2cnc3ccc(CN4CCN(C)CC4)cc32)sc1C(N)=O)c1ccccc1C(F)(F)F (stereo unspecified),NF-kB SEAP reporter activity,RAW-Dual [2]; [7],0.909
same,NF-kB SEAP reporter activity,RAW-Dual [2]; [8],0.993
N#Cc1cccc(-c2c[nH]c3ncnc(N4CCOCC4)c23)c1,NF-kB SEAP reporter activity,RAW-Dual [2]; [7],1.01
same,NF-kB SEAP reporter activity,RAW-Dual [2]; [8],0.873
Oc1ccc(-c2nc(-c3ccc(F)cc3)c(-c3ccncc3)[nH]2)cc1 (library stock concentration (final ~1000-fold dilution): 10 mM),NF-kB SEAP reporter activity,RAW-Dual [1]; agonist: LPS (TLR4) 0.1 ug/mL,2.59
same,NF-kB SEAP reporter activity,RAW-Dual [1]; [4],0.851
same,NF-kB SEAP reporter activity,RAW-Dual [1]; [5],1.01
same,NF-kB SEAP reporter activity,RAW-Dual [1]; [6],1.2
COc1cc2nc(N3CCCN(C)CC3)nc(NC3CCN(Cc4ccccc4)CC3)c2cc1OC.Cl.Cl.Cl (library stock concentration (final ~1000-fold dilution): 10 mM),NF-kB SEAP reporter activity,RAW-Dual [3]; agonist: LPS (TLR4) 0.1 ug/mL,0.248
same,NF-kB SEAP reporter activity,RAW-Dual [3]; [4],0.189
same,NF-kB SEAP reporter activity,RAW-Dual [3]; [5],0.092
same,NF-kB SEAP reporter activity,RAW-Dual [3]; [6],0.13
COc1cc2nc(N3CCCN(C)CC3)nc(NC3CCN(Cc4ccccc4)CC3)c2cc1OC.Cl.Cl.Cl,NF-kB SEAP reporter activity,RAW-Dual [2]; [9],0.133
same,NF-kB SEAP reporter activity,RAW-Dual [2]; [10],0.247
CC(=O)OC1(C(C)=O)CCC2C3C=C(Cl)C4=CC(=O)CCC4(C)C3CCC21C (stereo unspecified),NF-kB SEAP reporter activity,RAW-Dual [2]; [7],1.28
same,NF-kB SEAP reporter activity,RAW-Dual [2]; [8],1.12
CC(=O)OC1(C(C)=O)CCC2C3C=C(Cl)C4=CC(=O)CCC4(C)C3CCC21C (stereo unspecified) (library stock concentration (final ~1000-fold dilution): 10 mM),NF-kB SEAP reporter activity,RAW-Dual [1]; agonist: LPS (TLR4) 0.1 ug/mL,1.21
same,NF-kB SEAP reporter activity,RAW-Dual [1]; [4],1.14
same,NF-kB SEAP reporter activity,RAW-Dual [1]; [5],1.08
same,NF-kB SEAP reporter activity,RAW-Dual [1]; [6],1.16
CN1c2ccccc2C(=O)Nc2cnc(Nc3ccc(N4CCC(O)CC4)cc3)nc21,NF-kB SEAP reporter activity,RAW-Dual [2]; [7],0.788
same,NF-kB SEAP reporter activity,RAW-Dual [2]; [8],1.02
Cc1nc(Nc2cnn(C3CCNCC3)c2)nc2c1N(C)C(=O)c1cc3ccccc3cc1N2C,NF-kB SEAP reporter activity,RAW-Dual [2]; [9],1.56
same,NF-kB SEAP reporter activity,RAW-Dual [2]; [10],2.88
Cc1ccc(Oc2ccnc3cc(-c4cnn(C5CCNCC5)c4)ccc23)cc1 (library stock concentration (final ~1000-fold dilution): 10 mM),NF-kB SEAP reporter activity,RAW-Dual [3]; agonist: LPS (TLR4) 0.1 ug/mL,0.433
same,NF-kB SEAP reporter activity,RAW-Dual [3]; [4],0.213
same,NF-kB SEAP reporter activity,RAW-Dual [3]; [5],0.181
same,NF-kB SEAP reporter activity,RAW-Dual [3]; [6],0.175
CN1c2ccccc2C(=O)Nc2cnc(Nc3ccc(N4CCC(O)CC4)cc3)nc21 (library stock concentration (final ~1000-fold dilution): 10 mM),NF-kB SEAP reporter activity,RAW-Dual [1]; agonist: LPS (TLR4) 0.1 ug/mL,1.91
same,NF-kB SEAP reporter activity,RAW-Dual [1]; [4],1.18
same,NF-kB SEAP reporter activity,RAW-Dual [1]; [5],0.763
same,NF-kB SEAP reporter activity,RAW-Dual [1]; [6],0.946
Cc1nc(Nc2cnn(C3CCNCC3)c2)nc2c1N(C)C(=O)c1cc3ccccc3cc1N2C (library stock concentration (final ~1000-fold dilution): 10 mM),NF-kB SEAP reporter activity,RAW-Dual [3]; agonist: LPS (TLR4) 0.1 ug/mL,3.03
same,NF-kB SEAP reporter activity,RAW-Dual [3]; [4],0.387
same,NF-kB SEAP reporter activity,RAW-Dual [3]; [5],1.11
same,NF-kB SEAP reporter activity,RAW-Dual [3]; [6],2.25
Cc1ccc(Oc2ccnc3cc(-c4cnn(C5CCNCC5)c4)ccc23)cc1,NF-kB SEAP reporter activity,RAW-Dual [2]; [9],0.526
same,NF-kB SEAP reporter activity,RAW-Dual [2]; [10],0.922
